Assay results as given in PubChem BioAssay (NCI).
This is part of a sample that, as a whole, favours compounds with a hit. Of some 79,000 tested, about 15% had one in any assay. Active and inactive are the calls of the source. No stated cut-off is given here; in the data, active means growth inhibition above about 70%; inactive means the rest.

Assays:
[1] = NCI Yeast Anticancer Drug Screen. Data for the rad52 strain (AID 147);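 further: 0% = growth of vehicle-treated control cultures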; conditions: S. cerevisiae rad52 mutant growth inhibition, active compounds read high
Outline: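 Read-out: growth inhibition versus vehicle-treated controls. Cells were a DNA repair-deficient yeast strain treated with compounds.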

[2] = NCI Yeast Anticancer Drug Screen. Data for the wt1 strain (AID 149);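 further: 0% = growth of vehicle-treated wt1 cultures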; conditions: S. cerevisiae wt1 strain (SPY 50644) growth inhibition, active compounds read high
Outline: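 Measured: growth of wt1 yeast under compound versus vehicle treatment, reported as inhibition.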

[3] = NCI Yeast Anticancer Drug Screen. Data for the rad50EPP+ strain (AID 151);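 further: 0% = growth of vehicle-treated control cultures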; conditions: S. cerevisiae rad50 mutant strain, active compounds read high
Outline: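 Growth inhibition read against vehicle controls in rad50EPP+ yeast, a strain altered in DNA damage repair, after compound exposure.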

[4] = NCI Yeast Anticancer Drug Screen. Data for the mgt1 strain (AID 153); conditions: S. cerevisiae mgt1 mutant growth inhibition, active compounds read high
Outline: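 mgt1 yeast grown with test compound; read-out is growth inhibition versus vehicle-treated cultures.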

[5] = NCI Yeast Anticancer Drug Screen. Data for the rad50 strain (AID 155);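 further: 0% = growth of vehicle-only cultures of the same strain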; conditions: S. cerevisiae rad50 strain growth inhibition, active compounds read high
Outline: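 Growth of the mutant yeast was measured after compound exposure and referenced to vehicle-treated cultures.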

[6] = NCI Yeast Anticancer Drug Screen. Data for the mec2-1 strain (AID 157); conditions: S. cerevisiae mec2-1 strain, active compounds read high
Outline: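 Yeast mec2-1 mutant treated with compound. Readout: growth inhibition vs vehicle controls.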

[7] = NCI Yeast Anticancer Drug Screen. Data for the rad14 strain (AID 159);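 further: 0% = growth of vehicle-treated control cultures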; conditions: S. cerevisiae rad14 strain growth inhibition, active compounds read high
Outline: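 Here, inhibition of yeast growth was measured after compound exposure, using a strain with a genetic defect in DNA damage repair and vehicle-treated cultures as the reference.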

[8] = NCI Yeast Anticancer Drug Screen. Data for the sgs1 mgt1 strain (AID 161);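 further: 0% = growth of cultures given vehicle only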; conditions: S. cerevisiae sgs1 mgt1 strain, active compounds read high
Outline: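 Mutant yeast exposed to compound; growth scored against vehicle-only wells.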

[9] = NCI Yeast Anticancer Drug Screen. Data for the CLN2oe strain (AID 163);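 further: 0% = growth of vehicle-only control cultures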; conditions: S. cerevisiae CLN2oe strain, active compounds read high
Outline: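 Read-out: yeast growth inhibition, expressed relative to vehicle-only controls. The strain bears an engineered cell-cycle alteration.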

[10] = NCI Yeast Anticancer Drug Screen. Data for the cln2 rad14 strain (AID 165);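 further: 0% = growth equal to vehicle treated cultures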; conditions: S. cerevisiae cln2 rad14 strain, active compounds read high
Outline: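 cln2 rad14 yeast strain; compound exposure; growth inhibition read vs vehicle controls.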

[11] = NCI Yeast Anticancer Drug Screen. Data for the bub3 strain (AID 167); conditions: S. cerevisiae bub3 mutant strain, active compounds read high
Outline: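 Whole-cell yeast assay. The mutant strain was incubated with compounds, and growth inhibition was determined by comparison with vehicle-treated cells.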

[12] = NCI Yeast Anticancer Drug Screen. Data for the wt2 strain (AID 169);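 further: 0% = growth of vehicle-treated yeast cultures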; conditions: S. cerevisiae wt2 strain growth inhibition, active compounds read high
Outline: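 Read-out: growth inhibition versus vehicle-treated control cultures after compound exposure of the yeast strain.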

[13] = NCI Yeast Anticancer Drug Screen. Data for the mlh1 strain (AID 171);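 further: 0% = growth of vehicle-treated control cultures of the same strain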; conditions: S. cerevisiae mlh1 strain growth inhibition, active compounds read high
Outline: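 Read-out: growth inhibition versus vehicle controls. Strain: engineered yeast with a defined DNA repair or cell cycle defect, compound-treated.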

[14] = NCI Yeast Anticancer Drug Screen. Data for the sgs1 strain (AID 173);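 further: 0% = growth of vehicle-only control cultures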; conditions: S. cerevisiae sgs1 mutant, active compounds read high
Outline: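 Read-out: yeast growth inhibition relative to vehicle controls, following compound exposure of a strain with a defined DNA repair/cell cycle alteration.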

[15] = NCI Yeast Anticancer Drug Screen. Data for the mlh1 rad18 strain (AID 175); conditions: S. cerevisiae mlh1 rad18 strain growth inhibition, active compounds read high
Outline: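 Yeast w/ defined DNA-repair lesions; compound exposure; growth vs vehicle controls → % inhibition.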

[16] = NCI Yeast Anticancer Drug Screen. Data for the rad18 strain (AID 177); conditions: S. cerevisiae rad18 mutant growth inhibition, active compounds read high
Outline: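 Readout: growth inhibition vs vehicle controls. Cells: genetically altered yeast strain, DNA repair defect.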

[17] = at 5.0 µM (retest, dose inferred, filed as 0.5)
[18] = at 50.0 µM (retest, dose inferred, filed as 5.0)

Measured: growth inhibition

BrC1C2CCC3OC3C12 (stereo not drawn)
active: [1]; at 11.0 µM 97% | [1]; at 33.0 µM 99% | [1]; at 100.0 µM 99% | [2]; at 11.0 µM 96% | [2]; at 33.0 µM 98% | [2]; at 100.0 µM 99% | [3]; at 11.0 µM 70% | [3]; at 33.0 µM 89% | [3]; at 100.0 µM 96% | [4]; at 11.0 µM 77% | [4]; at 33.0 µM 99% | [4]; at 100.0 µM 99% | [5]; at 11.0 µM 92% | [5]; at 33.0 µM 97% | [5]; [18] 99% | [5]; at 50.0 µM 99.5% | [5]; at 100.0 µM 98% | [6]; at 11.0 µM 93% | [6]; at 33.0 µM 99% | [6]; [18] 100% | [6]; at 50.0 µM 99.7% | [6]; at 100.0 µM 99% | [7]; at 11.0 µM 98% | [7]; at 33.0 µM 99% | [7]; at 100.0 µM 99% | [8]; [18] 100% | [8]; at 50.0 µM 99.5% | [9]; at 33.0 µM 99% | [9]; at 100.0 µM 99% | [10]; [18] 99% | [10]; at 50.0 µM 99% | [11]; at 33.0 µM 99% | [11]; [18] 100% | [11]; at 50.0 µM 99.3% | [11]; at 100.0 µM 99% | [12]; at 11.0 µM 98% | [12]; at 33.0 µM 99% | [12]; at 100.0 µM 99% | [13]; at 11.0 µM 86% | [13]; at 33.0 µM 99% | [13]; at 100.0 µM 99% | [14]; at 11.0 µM 98% | [14]; at 33.0 µM 99% | [14]; at 100.0 µM 99% | [15]; [17] 74% | [15]; [18] 99% | [15]; at 50.0 µM 99.5% | [16]; at 11.0 µM 95% | [16]; at 33.0 µM 98% | [16]; at 100.0 µM 99%
inactive: [1]; at 1.2 µM 3% | [1]; at 3.7 µM 16% | [2]; at 1.2 µM 0% | [2]; at 3.7 µM 1% | [3]; at 1.2 µM 9% | [3]; at 3.7 µM 27% | [4]; at 1.2 µM 2% | [4]; at 3.7 µM 3% | [5]; at 1.2 µM 3% | [5]; at 3.7 µM 7% | [5]; [17] 41% | [6]; at 1.2 µM 0% | [6]; at 3.7 µM 5% | [6]; [17] 28% | [7]; at 1.2 µM 0% | [7]; at 3.7 µM 3% | [8]; [17] 65% | [9]; at 1.2 µM 2% | [9]; at 3.7 µM -3% | [9]; at 11.0 µM 53% | [10]; [17] 8% | [11]; at 1.2 µM -4% | [11]; at 3.7 µM -5% | [11]; [17] 2% | [11]; at 11.0 µM 42% | [12]; at 1.2 µM -1% | [12]; at 3.7 µM 2% | [13]; at 1.2 µM -1% | [13]; at 3.7 µM 4% | [14]; at 1.2 µM -1% | [14]; at 3.7 µM 11% | [16]; at 1.2 µM 1% | [16]; at 3.7 µM 7%
